Molecules are shown by their SMILES. The campaign covered roughly 39,000 compounds. About 500 (1.3%) were called active. The full list was thinned out, with actives kept by preference.

The values below come from the antibiotic and cytotoxicity screens of Wong et al. (2023).

For the experiment, the system named is S. aureus RN4220. As to the kind of experiment: growth inhibition call (relative growth <= 0.2). The following applies: 50 µM.
Consider `Cc1nnc(NCCc2ccccc2)n(N)c1=O`, for which the growth inhibition call was “inactive”.
The value for `C[C@@H]1CN([C@H](C)CO)C(=O)c2cccc(NS(C)(=O)=O)c2O[C@@H]1CN(C)S(=O)(=O)c1ccc(F)cc1` was “inactive”; that for `C[C@@H]1CN([C@H](C)CO)C(=O)c2cc(NS(=O)(=O)c3cn(C)cn3)ccc2O[C@@H](C)CCCCO[C@@H]1CN(C)CC1CC1` was “inactive”.
In the case of `COc1cccc(OC)c1C(=O)NC1C(=O)N2C1SC(C)(C)C2C(=O)[O-].[Na+]` (stereo not given) it was “active”; in that of `Cc1noc(C)c1NC(=O)Nc1ccc2c(c1)C(=O)N([C@H](C)CO)C[C@@H](C)[C@@H](CN(C)C(=O)C1CCCCC1)OCCCC[C@@H](C)O2`, “inactive”; in that of `C[C@@H]1CCCCO[C@@H](CN(C)C(=O)C2CCCCC2)[C@H](C)CN([C@@H](C)CO)C(=O)c2cc(NC(=O)Nc3cccc4ccccc34)ccc2O1`, “inactive”.
For the compound `COc1ccc(NC(=O)Nc2cccc3c2O[C@H](CN(C)Cc2ccc(-c4ccccc4)cc2)[C@H](C)CN([C@H](C)CO)C3=O)cc1`, the growth inhibition call is “inactive”.
For `C[C@@H]1CN([C@H](C)CO)C(=O)Cc2cc(NC(=O)C3CCCCC3)ccc2O[C@@H]1CN(C)Cc1ccc(C(F)(F)F)cc1`, the growth inhibition call is “inactive”.
`CN1CCN(c2c(F)cc3c(=O)c(C(=O)O)cn4c3c2SCC4)CC1`: the growth inhibition call is “active”.
As to `C[C@@H]1CN([C@H](C)CO)C(=O)c2cc(NC(=O)Nc3ccc(C(F)(F)F)cc3)ccc2O[C@@H](C)CCCCO[C@H]1CN(C)C(=O)C1CCCCC1`, the growth inhibition call was “inactive”.
The value for `CCCN(C)C[C@H]1OCCCC[C@@H](C)Oc2ccc(NS(=O)(=O)c3ccc(Cl)cc3)cc2C(=O)N([C@H](C)CO)C[C@@H]1C` was “inactive”; that for `CC(C)(C)S(=O)N1Cc2cc(C(=O)N[C@@H]3CCN(Cc4ccccc4)C3)nc(-c3cccc(C#CCC4CCCC4)c3)c2[C@H]1CCO` (stereo not given in full) was “inactive”.
The value for `CC(=O)N(C)C[C@H]1Oc2ncc(C#C[C@@H](C)O)cc2C(=O)N([C@@H](C)CO)C[C@@H]1C` was “inactive”; that for `CC(C)(Sc1cc(C(C)(C)C)c(O)c(C(C)(C)C)c1)Sc1cc(C(C)(C)C)c(O)c(C(C)(C)C)c1` was “inactive”; that for `COc1ccc(C#Cc2ccc3c(c2)[C@@]2(C(=O)N3C(=O)N[C@@H](C)c3ccccc3)[C@H](c3ccc(OCCO)cc3)N3[C@H](c4ccccc4)[C@H](c4ccccc4)OC(=O)[C@H]3[C@@H]2C(=O)O)cc1` was “inactive”.
In the case of `C[C@H](CO)N1C[C@H](C)[C@H](CN(C)C(=O)Cc2ccccc2)OCCCC[C@H](C)Oc2ccc(NS(=O)(=O)c3ccc(F)cc3)cc2C1=O` it was “inactive”; in that of `C[C@H]1CN([C@@H](C)CO)C(=O)c2ccccc2-c2ccccc2CO[C@H]1CN(C)Cc1ccccc1C(F)(F)F`, “inactive”.
For the compound `Cc1noc(C)c1NC(=O)Nc1ccc2c(c1)C(=O)N([C@H](C)CO)C[C@@H](C)[C@@H](CN(C)C(=O)Nc1ccc(C(F)(F)F)cc1)O2`, the growth inhibition call was “inactive”.
Regarding `COc1ccc2c3c([nH]c2c1)[C@H](CO)N(C[C@]13CN(CC2CCCCC2)C1)C(=O)Nc1cccc(c1)F`, the growth inhibition call is “active”.
The value for `CC1(C)S[C@H]2[C@@H](NC(=O)[C@@H](N)c3ccccc3)C(=O)N2[C@@H]1C(=O)O` was “inactive”; that for `CN1C[C@H](C(N)=O)CC1=O` was “inactive”.
The value for `CCC1OC(=O)C(C)C(OC2CC(C)(OC)C(O)C(C)O2)C(C)C(OC2OC(C)CC(N(C)C)C2O)C(C)(O)CC(C)C(=NOCOCCOC)C(C)C(O)C1(C)O` (stereo not given) was “active”; that for `C[C@H]1CN([C@@H](C)CO)C(=O)CCCn2cc(nn2)CO[C@@H]1CN(C)C(=O)Nc1cccc(C(F)(F)F)c1` was “inactive”; that for `C[C@@H]1CN([C@@H](C)CO)C(=O)Cc2cc(NS(=O)(=O)c3cn(C)cn3)ccc2O[C@H]1CN(C)Cc1ccc(C(=O)Nc2ccccc2N)cc1` was “inactive”.
In the case of `C=C(NC(=O)C(=C)NC(=O)c1csc(C2=N[C@H]3c4csc(n4)[C@H]4NC(=O)c5csc(n5)[C@H](C(C)(O)[C@@H](C)O)NC(=O)[C@H]5CSC(=N5)C(=CC)NC(=O)[C@H]([C@@H](C)O)NC(=O)c5csc(n5)[C@]3(CC2)NC(=O)[C@H](C)NC(=O)C(=C)NC(=O)[C@H](C)NC(=O)[C@H]([C@H](C)CC)N[C@@H]2C=Cc3c([C@H](C)O)cc(nc3[C@H]2O)C(=O)O[C@@H]4C)n1)C(N)=O` (stereo not given in full), the growth inhibition call is “inactive”.
The value for `COc1cc(Nc2nc3ccccc3nc2NS(=O)(=O)c2ccc(NC(=O)c3ccc(C)c(OC)c3)cc2)cc(OC)c1` was “inactive”; that for `COc1ccc(NC(=O)Nc2cccc3c2O[C@@H](CN(C)S(C)(=O)=O)[C@H](C)CN([C@@H](C)CO)C3=O)cc1` was “inactive”; that for `O=C(Nc1ccc(-c2nc3ccc(NC(=O)c4ccc(Cl)cc4)cc3[nH]2)cc1)c1ccc(Cl)cc1` was “inactive”.
On to `COc1ccc(NC(=O)Nc2ccc3c(c2)C(=O)N([C@@H](C)CO)C[C@H](C)[C@H](CN(C)C(=O)c2ccccc2)OCCCC[C@@H](C)O3)cc1`, for which the growth inhibition call was “inactive”.
The value for `C[C@H]1CN([C@@H](C)CO)C(=O)c2cccc(NS(C)(=O)=O)c2O[C@H]1CN(C)C(=O)Nc1ccc(C(F)(F)F)cc1` was “inactive”; that for `CC(C)NC(=O)Nc1ccc2c(c1)C(=O)N([C@H](C)CO)C[C@H](C)[C@@H](CN(C)C(=O)Nc1ccc(F)cc1)OCCCC[C@@H](C)O2` was “inactive”; that for `C[C@@H]1CN([C@@H](C)CO)C(=O)Cc2cc(NS(=O)(=O)c3ccccc3)ccc2O[C@@H]1CN(C)Cc1ccc(-c2ccccc2)cc1` was “inactive”.
On to `CC1=CC(=O)c2ccccc2C1=O`, for which the growth inhibition call was “active”.
In the case of `C[C@H](CO)N1C[C@H](C)[C@H](CN(C)Cc2ccncc2)OCCCC[C@H](C)Oc2ccc(NC(=O)C3CCCCC3)cc2C1=O` it was “inactive”; in that of `O=C(C[C@H]1C[C@@H]2c3cc(NS(=O)(=O)c4ccc(F)cc4)ccc3O[C@@H]2[C@@H](CO)O1)NCc1ccncc1`, “inactive”.
In the case of `CCOC(=O)[C@H]1C/C=C/C[C@H](C(=O)OCC)C(=O)O[C@H]2[C@@H](OC)O[C@H](CO)[C@@H](OC(=O)Nc3ccc(Br)cc3)[C@@H]2OC1=O` it was “inactive”; in that of `CC1(C(=O)O)CCC2(C)CCC3(C)C(=CC(=O)C4C5(C)CCC(O)C(C)(C)C5CCC43C)C2C1` (stereo not given), “inactive”; in that of `CCC[C@@H]1C[C@@H](C(=O)N[C@@H]([C@H]2O[C@H](SC)[C@H](O)[C@@H](O)[C@H]2O)[C@@H](C)O)N(C)C1`, “active”.
The value for `O=C(C[C@@H]1CC[C@H]2NC[C@@H](O)COC[C@@H]2O1)NCCN1CCCC1` was “inactive”; that for `COC(=O)c1cccnc1` was “inactive”; that for `C[C@@H]1CN([C@@H](C)CO)C(=O)Cc2cc(NC(=O)c3ccncc3)ccc2O[C@H]1CN(C)S(=O)(=O)c1ccc(Cl)cc1` was “inactive”.
Consider `C[C@@H]1CN([C@@H](C)CO)C(=O)c2cc(NS(C)(=O)=O)ccc2O[C@@H]1CN(C)C(=O)NC1CCCCC1`, for which the growth inhibition call is “inactive”.
Consider `COc1cccc(CNC(=O)c2cc3c(c(-c4cccc(-c5ccncc5)c4)n2)[C@@H](CCO)N([S@](=O)C(C)(C)C)C3)c1`, for which the growth inhibition call was “inactive”.
In the case of `C[N+]1(C)C[C@H](O)[C@H](C(=O)O)C1`, the growth inhibition call was “inactive”.
The value for `CC(=O)Oc1cc(-c2coc3cc(OC(C)=O)c(OC(C)=O)c(OC(C)=O)c3c2=O)cc(OC(C)=O)c1OC(C)=O` was “inactive”; that for `C/C=C/C1=C(C(=O)O)N2C(=O)[C@@H](NC(=O)[C@H](N)c3ccc(O)cc3)[C@H]2SC1` was “active”; that for `C[C@@H]1CN([C@H](C)CO)C(=O)c2cccc(NC(=O)Nc3cccc4ccccc34)c2O[C@@H]1CN(C)CC1CCCCC1` was “inactive”.
On to `Cc1ccccc1-c1cc(N2CCN(C)CC2)ncc1N(C)C(=O)C(C)(C)c1cc(C(F)(F)F)cc(C(F)(F)F)c1`, for which the growth inhibition call is “active”.
For `O=C(C[C@H]1CC[C@H]2[C@@H](COC[C@@H](O)CN2C(=O)Nc2cc(Cl)cc(Cl)c2)O1)N1CCOCC1`, the growth inhibition call is “inactive”.
In the case of `CC(C)(c1cc(Br)c(O)c(Br)c1)c1cc(Br)c(O)c(Br)c1` it was “active”; in that of `O=C(C[C@@H]1CC[C@H]2[C@@H](COC[C@@H](O)CN2C(=O)Nc2ccc(C(F)(F)F)cc2)O1)NCCc1ccncc1`, “active”.
With `Cc1cn([C@@H]2C[C@H](O)[C@@H](CO)O2)c(=O)[nH]c1=O`, the growth inhibition call is “inactive”.
For `COc1ncc(-c2ccc3c(Nc4cc(Oc5cc(F)cc(F)c5)cc(C(=O)O)c4)c(S(=O)(=O)NC4CC4)cnc3c2)c(OC)n1`, the growth inhibition call was “active”.
As for `COc1ccc([C@@H](NC(=O)C2CCN(CCOc3ccc(Cl)cc3Cl)CC2)c2ccccn2)cc1`, the growth inhibition call was “inactive”.
As to `Clc1ccc(CON=C(Cn2ccnc2)c2ccc(Cl)cc2Cl)c(Cl)c1.O=[N+]([O-])O`, the growth inhibition call was “active”.
Consider `O=C(C[C@@H]1CC[C@@H]2[C@H](COC[C@H](O)CN2S(=O)(=O)c2ccccc2)O1)N1CCOCC1`, for which the growth inhibition call was “inactive”.
In the case of `O=C(C[C@H]1CC[C@H]2[C@@H](COC[C@@H](O)CN2C(=O)Nc2cccc(Cl)c2)O1)NCCCN1CCOCC1`, the growth inhibition call was “inactive”.
With `O=C(C[C@H]1CC[C@H]2[C@@H](COC[C@H](O)CN2C(=O)Nc2cccc(Cl)c2)O1)NCc1ccccc1F`, the growth inhibition call is “inactive”.
For `C[C@H](CO)N1C[C@H](C)[C@@H](CN(C)S(=O)(=O)c2ccc(F)cc2)Oc2c(NC(=O)c3ccncc3)cccc2C1=O`, the growth inhibition call is “inactive”.
The value for `COc1cc(C=Cc2ccc(O)cc2)cc(OC)c1` was “active”; that for `C[C@H](CO)N1C[C@H](C)[C@H](CN(C)CC2CC2)OCCCC[C@H](C)Oc2ccc(NC(=O)Cc3ccccc3)cc2C1=O` was “inactive”.
With `C[C@H](CO)N1C[C@H](C)[C@H](CN(C)S(=O)(=O)c2ccccc2)Oc2ccc(NS(C)(=O)=O)cc2CC1=O`, the growth inhibition call was “inactive”.
In the case of `CCCCCCCCCCCCC[N+](C)(C)Cc1ccccc1` it was “active”.
The value for `CO[C@@H]1CN(C)C(=O)c2cc(NC(=O)C3CCOCC3)ccc2OC[C@@H](C)N(C(=O)Nc2ccc(C(F)(F)F)cc2)C[C@H]1C` was “active”; that for `CO[C@H](CN(C)S(=O)(=O)c1cn(C)cn1)[C@@H](C)CN(C(=O)Nc1ccc(C(F)(F)F)cc1)[C@@H](C)CO` was “active”.
The value for `O=C(NC1CC1)[C@@H]1c2ccccc2C(=O)N(Cc2cc(F)cc(C(F)(F)F)c2)[C@H]1c1ccc(CO)cc1` was “inactive”; that for `Cl.NC1CCN(c2c(F)cc3c(=O)c(C(=O)O)cn(C4CC4)c3c2Cl)C1` (stereo not given) was “active”.
In the case of `CCCCc1nc(-c2ccc(OCCCN(CC)CC)cc2)cn1-c1ccc(Oc2ccc(Cl)cc2)cc1`, the growth inhibition call is “active”.
As for `C[C@@H]1CCCCO[C@H](CN(C)Cc2ccc(C(F)(F)F)cc2)[C@H](C)CN([C@@H](C)CO)C(=O)c2cc(N(C)C)ccc2O1`, the growth inhibition call was “inactive”.
For the compound `COc1ccc(S(=O)(=O)Nc2ccc3c(c2)CC(=O)N([C@@H](C)CO)C[C@@H](C)[C@@H](CN(C)S(=O)(=O)c2cn(C)cn2)O3)cc1`, the growth inhibition call is “inactive”.
In the case of `C=CC[C@@H](CC(=O)NCCO)C(=O)NC[C@@H](OC(=O)[C@@H](CC=C)CC(=O)OC(C)(C)C)c1ccccc1` it was “inactive”; in that of `C[C@@H]1CN([C@@H](C)CO)C(=O)Cc2cc(NS(=O)(=O)c3cn(C)cn3)ccc2O[C@@H]1CN(C)CC1CCCCC1`, “inactive”; in that of `CCCC#Cc1ccc2c(c1)O[C@@H](CN(C)S(=O)(=O)c1cccc(F)c1)[C@@H](C)CN([C@H](C)CO)S2(=O)=O`, “inactive”.
For `O=C(C[C@@H]1CC[C@H]2[C@@H](COC[C@H](O)CN2S(=O)(=O)c2ccccc2)O1)N1CCOCC1`, the growth inhibition call was “inactive”.
The value for `C[C@H](CO)N1C[C@H](C)[C@@H](CN(C)C(=O)CN(C)C)Oc2cc(C#Cc3ccccc3)ccc2S1(=O)=O` was “inactive”.
